“And” between values parts separate entries of the source, which are not always exact repeats. Equal values may be shown once. Inconclusive results are not listed. The source holds several records for some structures; these can differ, active in one and inactive in another. The source made the active and inactive calls. Rule for the calls, unless noted: active = hit-call score of the fitted dose curve at least 0.9, where 1 is the maximum; inconclusive = response in the unintended direction; inactive = score below 0.9.
What was measured:
[1] = read-out: Transforming Growth Factor (TGFA), TGFA (gene 7039); experiment: LTEA_HepaRG_TGFA: Life Technologies and Expression Analysis (LTEA) Assay for Transforming Growth Factor (TGFA) using HepaRG (AID 2283532; active = hit-call score of the fitted dose curve at least 0.9, where 1 is the maximum; inactive = score below 0.9); settings: mRNA level, 48 h; actives raise or lower the signal
In short: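 TGFA transcript quantified by qRT-PCR (Fluidigm arrays) against three housekeeping genes, after 48 hours chemical treatment of HepaRG cells. Top concentration 100 uM with half-log dilutions, 8 points, duplicates, 0.5% DMSO.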

[2] = read-out: Transforming Growth Factor (TGFB1), TGFB1 (gene 7040); experiment: LTEA_HepaRG_TGFB1: Life Technologies and Expression Analysis (LTEA) Assay for Transforming Growth Factor (TGFB1) Transporter using HepaRG (AID 2283533; active = hit-call score of the fitted dose curve at least 0.9, where 1 is the maximum; inactive = score below 0.9); settings: mRNA level, 48 h; actives raise or lower the signal
In short: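 HepaRG, 48 h post-plating, switched to serum-free induction medium; chemicals 100 uM top, half-log, 8 pts, 0.5% DMSO, dup; 48 h exposure; RNA → Fluidigm TaqMan qRT-PCR; norm ACTB/GAPDH/POLR2A; bidirectional fit vs DMSO.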

TIMP1, TIMP1 (gene 7076) = experiment: LTEA_HepaRG_TIMP1: Life Technologies and Expression Analysis (LTEA) Assay for TIMP1 using HepaRG (AID 2283534; active = hit-call score of the fitted dose curve at least 0.9, where 1 is the maximum; inactive = score below 0.9;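 note: TaqMan qRT-PCR signal normalized to ACTB GAPDH and POLR2A housekeeping genes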); settings: mRNA level, 48 h; actives raise or lower the signal
In short: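 Readout is TIMP1 mRNA level measured by qRT-PCR and normalized to three housekeeping genes. Human HepaRG cells were treated for 48 h in duplicate at eight concentrations up to 100 uM (0.5% DMSO); gain or loss fitted against DMSO.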

[3] = read-out: Tumor necrosis factor receptor 1 (TNFRSF1A), TNFRSF1A (gene 7132); experiment: LTEA_HepaRG_TNFRSF1A: Life Technologies and Expression Analysis (LTEA) Assay for Tumor necrosis factor receptor 1 (TNFRSF1A) using HepaRG (AID 2283535; active = hit-call score of the fitted dose curve at least 0.9, where 1 is the maximum; inactive = score below 0.9); settings: mRNA level, 48 h; actives raise or lower the signal
In short: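 Read-out is TNFRSF1A transcript level by TaqMan qRT-PCR, normalized to three housekeeping genes, scored as gain or loss of signal versus 0.5% DMSO. Human HepaRG cells received test chemicals for 48 h at up to 100 uM (half-log series).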

[4] = read-out: Thyroid Hormone Responsive (THRSP), THRSP (gene 7069); experiment: LTEA_HepaRG_THRSP: Life Technologies and Expression Analysis (LTEA) Assay for Thyroid Hormone Responsive (THRSP) using HepaRG (AID 2283536; active = hit-call score of the fitted dose curve at least 0.9, where 1 is the maximum; inactive = score below 0.9); settings: mRNA level, 48 h; actives raise or lower the signal
In short: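 THRSP transcript quantified by Fluidigm qRT-PCR against three housekeeping genes after 48 h chemical exposure of HepaRG cells in serum-free induction medium; eight-point half-log series, top 100 uM, 0.5% DMSO vehicle, duplicate wells.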

[5] = read-out: Cellular tumor antigen p53 (Homo sapiens) (UniProt P04637); experiment: LTEA_HepaRG_TP53: Life Technologies and Expression Analysis (LTEA) Assay for Tumor Protein P53 (TP53) using HepaRG (AID 2283537; active = hit-call score of the fitted dose curve at least 0.9, where 1 is the maximum; inactive = score below 0.9); settings: mRNA level, 48 h; actives raise or lower the signal
In short: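 TP53 transcript measured by qRT-PCR, normalized to three housekeeping genes, after 48 h treatment of human HepaRG cultures with chemicals from 100 uM downward in half-log steps (0.5% DMSO vehicle, serum-free induction medium). Up- or down-regulation fitted against DMSO.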

[6] = read-out: UDP glucuronosyltransferase (UGT1A1), UGT1A1 (gene 54658); experiment: LTEA_HepaRG_UGT1A1: Life Technologies and Expression Analysis (LTEA) Assay for UDP glucuronosyltransferase (UGT1A1) using HepaRG (AID 2283538; active = hit-call score of the fitted dose curve at least 0.9, where 1 is the maximum; inactive = score below 0.9); settings: mRNA level, 48 h; actives raise or lower the signal
In short: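 Cells are plated, cultured 48 h, switched to serum-free induction medium, then dosed 48 h at eight concentrations (max 100 uM, 0.5% DMSO). RNA is isolated and UGT1A1 expression measured by qRT-PCR; changes versus DMSO are fitted in both directions.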

[7] = read-out: UDP glucuronosyltransferase (UGT1A6), UGT1A6 (gene 54578); experiment: LTEA_HepaRG_UGT1A6: Life Technologies and Expression Analysis (LTEA) Assay for UDP glucuronosyltransferase (UGT1A6) using HepaRG (AID 2283539; active = hit-call score of the fitted dose curve at least 0.9, where 1 is the maximum; inactive = score below 0.9); settings: mRNA level, 48 h; actives raise or lower the signal
In short: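 HepaRG, 48 h post-plating switch to serum-free induction medium; chemical 48 h, 100 uM top, half-log x8, duplicate, 0.5% DMSO. Phenobarbital 1mM induction control. UGT1A6 mRNA by TaqMan qRT-PCR; gain/loss fit vs DMSO.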

[8] = read-out: X-box binding protein 1 (XBP1), XBP1 (gene 7494); experiment: LTEA_HepaRG_XBP1: Life Technologies and Expression Analysis (LTEA) Assay for X-box binding protein 1 (XBP1) using HepaRG (AID 2283540; active = hit-call score of the fitted dose curve at least 0.9, where 1 is the maximum; inactive = score below 0.9); settings: mRNA level, 48 h; actives raise or lower the signal
In short: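 Transcript levels of XBP1, measured by qRT-PCR and normalised to three housekeeping genes, were fitted bidirectionally relative to 0.5% DMSO controls. Human HepaRG cells received eight-point half-log dilutions from 100 uM for 48 h.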

[9] = LTEA_HepaRG_LDH_cytotoxicity: Cytotoxicity Assessment in the Life Technologies and Expression Analysis (LTEA) Assay (AID 2283563);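 for AC50: LDH activity released into spent culture medium as a marker of cell death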
In short: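 Cells were thawed and plated for 48 h. Medium was then replaced with serum-free induction medium. Chemicals (8 half-log points, maximum 100 uM, 0.5% DMSO) were added in duplicate for 48 h, after which spent medium was assayed for LDH.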

[10] = ATG_XTT_Cytotoxicity: Cytotoxicity Assessment in the Attagene TRANS-FACTORIAL HepG2 Assay (AID 2283584)
In short: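 Cells: human HepG2, transiently transfected with MRTU reporter constructs. Exposure 24 h. Readout: XTT, cell number. Baseline/neg ctrl DMSO; loss-of-signal scored.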

[11] = TOX21_p53_BLA_p2_viability: Viability Assessment in the Tox21 HCT-116 p53 Agonism Beta-lactamase Assay, Phase 2 (AID 2283591);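 note: compound exposure lasted 16 h at 37 °C; actives lower the ATP signal meaning cytotoxicity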
In short: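 Cytotoxicity readout: CellTiter-Glo ATP luminescence, 30 min at room temperature, after the beta-lactamase read. Cells were HCT116 exposed 16 h at 37C to compounds pin-transferred at 217-fold dilution from DMSO stocks.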

[12] = TOX21_p53_BLA_p3_viability: Viability Assessment in the Tox21 HCT-116 p53 Agonism Beta-lactamase Assay, Phase 3 (AID 2283593);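 note: cells exposed to compound for 16 h before reading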
In short: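 Cellular ATP was quantified by CellTiter-Glo luminescence, read after 30 min at room temperature. Beforehand, HCT116 cells (4000/well) received compound 5 h post-seeding, 217-fold diluted from DMSO, then incubated 16 h at 37C.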

[13] = target: Cellular tumor antigen p53 (Homo sapiens) (UniProt P04637); experiment: TOX21_p53_BLA_p3_ratio: Tox21 HCT-116 p53 Agonism Beta-lactamase Assay, Ratio, Phase 3 (AID 2283596)
In short: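 Cells were seeded at 4000/well, rested 5 h at 37C, then dosed with DMSO compound solutions (217-fold dilution) for 16 h. CCF4-AM substrate was loaded for 2 h at room temperature, and the 460/530 nm emission ratio was fitted for gain of signal versus DMSO.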

[14] = TOX21_p53_BLA_p4_viability: Viability Assessment in the Tox21 HCT-116 p53 Agonism Beta-lactamase Assay, Phase 4 (AID 2283597);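 note: hits lower the luminescence signal meaning cytotoxicity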
In short: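 Readout: ATP luminescence (CellTiter-Glo), measured 30 min after reagent addition at RT. The reagent followed a 2 h CCF4-AM incubation, and the cells had been exposed to compound for 16 h at 37C.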

[15] = target: Cellular tumor antigen p53 (Homo sapiens) (UniProt P04637); experiment: TOX21_p53_BLA_p5_ratio: Tox21 HCT-116 p53 Agonism Beta-lactamase Assay, Ratio, Phase 5 (AID 2283599)
In short: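 Beta-lactamase reporter ratio (blue 460 nm over green 530 nm, 405 nm excitation) after 2 h CCF4-AM loading, in HCT-116 cells exposed 16 h at 37 C to compounds pinned at 217-fold dilution. Increases relative to DMSO baseline scored.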

[16] = TOX21_p53_BLA_p5_viability: Viability Assessment in the Tox21 HCT-116 p53 Agonism Beta-lactamase Assay, Phase 5 (AID 2283600)
In short: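 Workflow: seed 4000 cells per well, wait 5 h, add compounds (DMSO, 217-fold dilution), incubate 16 h, load CCF4-AM 2 h, add CellTiter-Glo, read luminescence after 30 min.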

[17] = target: Cellular tumor antigen p53 (Homo sapiens) (UniProt P04637); experiment: TOX21_p53_BLA_p4_ratio: Tox21 HCT-116 p53 Agonism Beta-lactamase Assay, Ratio, Phase 4 (AID 2283601)
In short: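 Signal is the blue/green (460nm/530nm) ratio of cleaved versus uncleaved CCF4-AM substrate, read after 2 h substrate loading. Cells were HCT116 carrying the p53-responsive beta-lactamase reporter, dosed 16 h at 37C, 5% CO2; CellTiter-Glo measured in parallel.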

[18] = target: Cellular tumor antigen p53 (Homo sapiens) (UniProt P04637); experiment: TOX21_p53_BLA_p2_ratio: Tox21 HCT-116 p53 Agonism Beta-lactamase Assay, Ratio, Phase 2 (AID 2283592)
In short: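 Plated HCT116 p53-bla cells (4000/well) received compound after 5 h, then 16 h at 37C/5% CO2. CCF4-AM added, 2 h RT. Ratio of 460 to 530 nm emission taken as the p53 reporter signal.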

[19] = Tanguay_ZF_120hpf_MORT_legacy: (Legacy) Oregon State University Tanguay Lab 120 Hour Post-fertilization zebrafish Assay for Mortality (AID 2283633)
In short: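 5D WT zebrafish, chorion removed 4 hpf; 1 embryo/well from 6 hpf; static exposure to 120 hpf, 28C, dark, sealed. Final DMSO 0.64%. Readout: binary mortality, brightfield, 24 + 120 hpf; DMSO as negative control.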

Measured: AC50

Chain of Cellular tumor antigen p53 (Homo sapiens) (P04637 whole entry, looked up): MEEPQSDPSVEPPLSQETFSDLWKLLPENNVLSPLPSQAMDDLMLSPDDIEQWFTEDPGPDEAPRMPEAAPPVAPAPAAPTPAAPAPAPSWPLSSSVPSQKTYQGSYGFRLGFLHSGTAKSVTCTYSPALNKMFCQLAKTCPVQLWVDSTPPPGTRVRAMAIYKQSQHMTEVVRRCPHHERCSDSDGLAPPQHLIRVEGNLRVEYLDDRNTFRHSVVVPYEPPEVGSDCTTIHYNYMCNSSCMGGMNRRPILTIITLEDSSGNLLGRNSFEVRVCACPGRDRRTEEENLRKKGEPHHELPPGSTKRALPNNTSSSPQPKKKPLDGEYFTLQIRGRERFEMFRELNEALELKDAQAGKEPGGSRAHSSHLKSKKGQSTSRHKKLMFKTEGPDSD

ClC1=C(Cl)C2(Cl)C3C(Cl)C=CC3C1(Cl)C2(Cl)Cl (centres undefined)
active: [5] 14.1 µM | [6] 2.86 µM | [11] 85.9 µM | [12] 46.1 µM and 69.6 µM | [14] 45.8 µM | [16] 75 µM
inactive: [1] | [2] | TIMP1, TIMP1 (gene 7076) | [3] | [4] | [7] | [8] | [9] | [10] | [11] | [13] | [14] | [15] | [16] | [17]

CC(C)(C)OOC(C)(C)CCC(C)(C)OOC(C)(C)C
not listed: [7] | [13] | [14]
inactive: all other assays above

CCC12COCN1COC2
not listed: [10] | [18] | [19]
inactive: all other assays above

CCCCC(CC)COC(=O)c1ccc(C(=O)OCC(CC)CCCC)c(C(=O)OCC(CC)CCCC)c1 (centres undefined)
not listed: [7] | [11] | [16] | [18] | [19]
inactive: all other assays above

Nc1ccc([N+](=O)[O-])cc1
not listed: [18] | [19]
inactive: all other assays above

[As]#[In]
not listed: [10] | [14] | [15] | [16] | [18] | [19]
inactive: all other assays above

CCN(CC)CCO
not listed: [12] | [18] | [19]
inactive: all other assays above

c1ccc(NNc2ccccc2)cc1
not listed: [12] | [14] | [16]
inactive: all other assays above

Clc1ccc(C(c2ccc(Cl)cc2)C(Cl)(Cl)Cl)cc1
active: [4] 68.1 µM | [6] 2.03 µM | [9] 72.3 µM | [11] 46.1 µM and 46.4 µM and 23 µM | [12] 77.1 µM and 30.7 µM | [14] 30.7 µM | [15] 82.5 µM and 43.3 µM | [16] 68.3 µM and 31.9 µM
inactive: [1] | [2] | TIMP1, TIMP1 (gene 7076) | [3] | [5] | [8] | [10] | [12] | [13] | [14] | [15] | [16] | [17]

OCCCBr
not listed: [7] | [19]
inactive: all other assays above

CO[C@@H]1[C@H](OC(=O)NC(=O)CCl)CC[C@]2(CO2)[C@H]1[C@@]1(C)O[C@@H]1CC=C(C)C
not listed: [11] | [16] | [17] | [18]
inactive: all other assays above

COP(=S)(OC)SCN1C(=O)c2ccccc2C1=O
not listed: [10] | [19]
inactive: all other assays above

CN(C)c1ccccc1
not listed: [7] | [19]
inactive: all other assays above

CCCCOC(=O)c1ccccc1C(=O)OCc1ccccc1
not listed: [7] | [18] | [19]
inactive: all other assays above

— PubChem BioAssay (EPA / NIEHS)
